A selection: hits, their analogues and other compounds. The true share with any hit is near 21%.
AMA1-RON2 inh – qHTS for Inhibitors of AMA1-RON; Towards Development of Antimalarial Drug Lead: Primary Screen. Plasmodium falciparum AMA1 (3D7) - RON2 peptide interaction. AlphaScreen AMA1-biotinylated RON2 peptide binding. Potency, µM (doses to about 58.2 µM), most hits filed as inhibitors. hit rate 0.2% among 360,000. AID 720542, 2013; also: nearly all actives have a fitted effect of over 45% in size
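AMA1 (3D7) with his tag at 25 nM final met compounds first, then biotinylated RON2 peptide at 25 nM; detection used donor plus acceptor beads, 10 µg/mL apiece, read by AlphaScreen after 30 min at room temperature.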
Pf growth 48h – Primary qHTS for delayed death inhibitors of the malarial parasite plastid, 48 hour incubation; Potency, µM (doses to about 28.7 µM), most hits filed as inhibitors; AID 504832, 2011; hit rate 5.9% among 310,000; P. falciparum luciferase growth in erythrocytes, 48 h
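First compound was added to culture medium, then infected red cells at 0.1% parasitemia and 2% hematocrit (final). After incubation at 37 C under 5% CO2, luciferase detection reagent was dispensed and light output recorded.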
Cycloheximide cs – Cycloheximide Counterscreen for Small Molecule Inhibitors of Shiga Toxin; cell reporter, cycloheximide protein synthesis inhibition counterscreen; max response, %; hit rate 12% among 300,000; AID 2314, 2010; in the data active = max response mostly above about 13%, no sharp cut-off; inactive = mostly below about 14%; also: read at 38.3 µM for the half of the compounds with a filed dose
Shiga toxin inh – A qHTS for Small Molecule Inhibitors of Shiga Toxin. Vero cells, Shiga toxin protein synthesis inhibition reporter. inhibition, % at 38.7 µM. hit rate 9.2% among 290,000. AID 2315, 2010; in the data active = inhibition mostly above about 28%, no sharp cut-off; inactive = mostly below about 43%
Pf growth 96h – Primary qHTS for delayed death inhibitors of the malarial parasite plastid, 96 hour incubation; P. falciparum luciferase reporter growth, 96 h; Potency, µM (titrated, usually from 28.7 µM), most hits filed as inhibitors; hit rate 6.9% among 320,000
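Erythrocytes infected with luciferase-expressing P. falciparum were dispensed at 2% hematocrit and 0.05% parasitemia (final), then incubated with compounds 96 hours at 37 C in 5% CO2. Luminescence after detection reagent addition reported growth.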
HCV inh – qHTS Assay for Inhibitors of Hepatitis C Virus (HCV). hit rate 3.4% among 340,000. Huh7.5.1 HCVcc-Cre infection, luciferase reporter, 44 h. Potency, µM (doses to about 41.8 µM), hits mostly inhibitors. AID 651820, 2012
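Luciferase read-out (15 sec integration) after a 15 min room-temperature substrate step quantifies HCVcc-Cre infection. Cells, 1,000 per well, had compound added 4 h post-plating, then virus at ~0.5 moi, and were cultured 44 h.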
Each line names hits and unclear results; the compound was inactive in the other large screens. Unless noted, calls follow the shape of the dose curve; as a rule, active = well fitted curve in the direction sought with a large enough effect; inconclusive = small, poorly fitted or top-dose-only effect, or another doubt; inactive = no such curve, though single readings can be large; an effect the other way counts as inactive or inconclusive.

Cc1cc(=O)oc2cc(OCC(=O)N3CCN(C(=O)C4COc5ccccc5O4)CC3)ccc12 (configuration not stated)	Pf growth 48h inconclusive, Pf growth 96h 13µM, HCV inh 18µM
O=C(COc1ccc2ccccc2c1)N1CCN(Cc2c[nH]c3ccccc23)CC1	Pf growth 48h 11.7µM, Cycloheximide cs 16.9, Pf growth 96h 3.29µM, HCV inh inconclusive
O=S(=O)(Nc1ccc(-c2nc3cccnc3s2)cc1)c1cccs1	Cycloheximide cs 28, HCV inh inconclusive
O=C(CSc1nccc(=O)[nH]1)NCc1ccco1	none
CCCC(=O)NC(c1cccc([N+](=O)[O-])c1)c1ccc2cccnc2c1O (configuration not stated)	none (no result: Pf growth 48h, Cycloheximide cs, Shiga toxin inh, Pf growth 96h, HCV inh)
Cc1ccc2nc(-c3cccnc3)cc(C(=O)Nc3ccc(F)cc3C)c2c1	Pf growth 48h inconclusive
COc1ccc(-c2nc(C#N)c(N3CCC(C)CC3)o2)cc1	Cycloheximide cs 16, HCV inh inconclusive
O=C(OCCc1cc2ccccc2c(=O)o1)N1CCOCC1	none (no result: Cycloheximide cs, Shiga toxin inh)
Cc1cnc(C(=O)Nc2cccc3ncccc23)cn1	Pf growth 96h inconclusive
COc1ccc(-c2nc3ccccc3s2)cc1O	HCV inh inconclusive
c1ccc2oc(C3=NNC(=NC4CC4)SC3)cc2c1	Cycloheximide cs 41, Pf growth 96h inconclusive
Cc1ccsc1/C=N\NC(=O)CC(=O)NCc1ccccc1	none
O=C(NCc1cccnc1)c1cc(Sc2ccc(F)cc2F)nc2ccccc12	Pf growth 48h inconclusive, HCV inh 10µM
CCOC(=O)Nc1c2ccccc2nc2ccccc12	Pf growth 48h 15µM, Pf growth 96h 10µM
Cc1cccc2sc(N(CCCN(C)C)C(=O)c3ccc4ncsc4c3)nc12	Pf growth 48h inconclusive, Cycloheximide cs 20, Shiga toxin inh 38, Pf growth 96h inconclusive, HCV inh inconclusive
CC(C)n1c(SCC(=O)Nc2nc3ccccc3s2)nc2c1c(=O)n(C)c(=O)n2C	HCV inh inconclusive (no result: Pf growth 48h, Cycloheximide cs, Shiga toxin inh, Pf growth 96h)
COc1cccc(N/C=C/C(=O)c2ccc(C)cc2)c1	Cycloheximide cs 20.7, Shiga toxin inh 62.6
COc1ccc(OC)c(NC(=O)CSc2nnc3ccc(-c4ccccn4)nn23)c1	none (no result: Cycloheximide cs, Shiga toxin inh)
Cc1ccc(N(Cc2ccccc2)C(=O)c2cccc(S(=O)(=O)N3CCOCC3)c2)cc1	Pf growth 48h 10.4µM, Pf growth 96h 10.4µM (no result: Cycloheximide cs, Shiga toxin inh)
CCCCOc1ccc(S(=O)(=O)N2CCCCCC2)cc1	Pf growth 96h 12µM
CS(=O)(=O)N(CC(O)Cn1c2ccccc2c2ccccc21)c1ccccc1 (configuration not stated)	Pf growth 48h inconclusive, Pf growth 96h inconclusive
CC(=O)c1c(C)nc(-c2ccccc2)nc1N	Cycloheximide cs 29.3, Shiga toxin inh 58.5
O=C(NC12CC3CC(CC(C3)C1)C2)c1ccc([N+](=O)[O-])cc1	none
CCn1ccc(C(=O)Oc2ccc(Cl)cc2)n1	Cycloheximide cs 21.6, Shiga toxin inh 56.4
Cc1ccc2nc(CSc3nc(C)cc(C)c3C#N)[nH]c2c1	Cycloheximide cs 45.8, HCV inh inconclusive
O=C1CC(N2CCC(O)(c3ccc(Cl)cc3)CC2)C(=O)N1Cc1ccc(N2CCCC2=O)cc1 (configuration not stated)	Pf growth 48h 9.3µM, HCV inh inconclusive (no result: Pf growth 96h)
CC(C)c1ccc(C(=O)CSc2n[nH]c(-c3ccncc3)n2)cc1	Pf growth 96h 2.62µM (no result: Pf growth 48h)
COc1cc([N+](=O)[O-])ccc1NC(=O)NCC1CCN(Cc2ccc(Cl)cc2)CC1	Pf growth 48h inconclusive, Pf growth 96h inconclusive, HCV inh 13µM
O=Cc1ccc(-c2cccc(C(=O)O)c2)o1	Pf growth 96h inconclusive
O=C1c2ccccc2C(O)N1Cc1ccc2c(c1)OCO2 (configuration not stated)	none (no result: Pf growth 48h)

High-throughput results as filed in PubChem.
